The structures appear in SMILES notation. Hit rate of the full screen: of about 420,000 compounds, about 64,000 (15%) were called active. Roughly 27% stayed inconclusive and do not appear here. Calls follow the shape of the dose curve; as a rule, active = well fitted inhibition curve with a large enough effect; inconclusive = small, poorly fitted or top-dose-only effect; inactive = flat fitted curve, though single readings scatter. Not all results are given here. A call without a number means that no potency is given here.

Consider 93 compounds from PubChem BioAssay AID686978 (National Center for Advancing Translational Sciences (NCATS), 2013).
Potency is read from the fitted curve at half-maximal effect.

The experiment in a line: qHTS for Inhibitors of human tyrosyl-DNA phosphodiesterase 1 (TDP1): qHTS in cells in absence of CPT. Also: nearly all actives have a fitted effect of over 55% in size. Particulars: DT40 Tdp1-/- hTDP1 cells, no CPT, ATP luminescence, 48 h; activity change, negative = growth inhibition: at 46.2 µM (top of the series). An outline of the steps: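 A cellular qHTS used chicken DT40 cells lacking endogenous Tdp1 but carrying stably transfected human TDP1. Compounds were applied without camptothecin, and cell growth kinetics were judged by ATP-dependent luminescence after ≥48 hr.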
Background: In qHTS, concentration-response curves come from the screen itself.
As for `CCOc1ccc(S(=O)(=O)N2CCC(C(=O)NCc3ccccn3)CC2)cc1Cl`, the Potency entry is “inactive”.

Turning to `N#Cc1c2c(c(-c3ccccc3)[nH]c1=O)CCCC2`, the Potency result is “inactive”.

In the case of `CN(C)c1ccc(/C=N/N(Cc2ccccc2)c2ccccc2)cc1`, the Potency entry is “inactive”.

`CN(Cc1ccccc1)CC(O)COc1ccc(CNCc2cc3ccccc3s2)cc1` (stereo not drawn): the Potency was 29.1 µM (active).

Consider `O=C(c1cccc(Br)c1)N1CCN(Cc2cc(=O)n3nc(-c4ccccc4)sc3n2)CC1`, for which the Potency result is “inactive”.

Consider `O=C(Nc1ccc(N2CCOCC2)cc1)c1ccc2c(c1)OCO2`, for which the Potency entry was “inactive”.

Consider `COc1ccc(CN2CCCC(N3CCc4ccccc4C3)C2)c(O)c1` (stereo not drawn), for which the Potency result was “inactive”.

On to `S=c1[nH]nc(-c2cc(-c3ccsc3)n[nH]2)n1-c1ccccc1`, for which the Potency result was “inactive”.

Take `CCN1CCN(C(=O)C2CCCN(S(=O)(=O)c3ccc(OC)c(OC)c3)C2)CC1` (stereo not drawn): the Potency entry was “inactive”.

On to `O=C1C(=O)N(CCN2CCOCC2)C(c2cccc(Cl)c2)/C1=C(/O)c1ccc2c(c1)OCO2` (stereo not drawn), for which the Potency entry was “inactive”.

Take `COc1ccc(C2=NC3(CCCCC3)N(CC(=O)Nc3ccc(C(C)C)cc3)C2=O)cc1`: the Potency is 20.6 µM (active).

With `CCOc1ccc(C(CC(=O)O)NC(=O)COc2ccccc2)cc1` (stereo not drawn), the Potency entry is “inactive”.

On to `CN(CC(=O)Nc1cccc(F)c1)C(=O)CC1CCCC1`, for which the Potency entry was “inactive”.

Take `COc1ccc(CNC(=O)Cn2nnc(-c3ccccc3F)n2)cc1`: the Potency entry was “inactive”.

For `Brc1cccc(-c2nnc3n2CCC3)c1`, the Potency result was “inactive”.

For `CC(C)Oc1ccc(CN2CCC(n3nccc3NC(=O)c3cccnc3)CC2)cc1`, the Potency result was “inactive”.

As for `CCOC(=O)c1csc(CCNC(=O)c2oc3c(Cl)cc(C)cc3c2C)n1`, the Potency was 20.6 µM (active).

In the case of `CCOc1ccc(NC(=O)c2ccc(NC(=O)COC(=O)c3ccc(NC(=O)CC#N)cc3)cc2)cc1`, the Potency entry was “inactive”.

For `NC(=O)c1ccc(NC(=O)COC(=O)C(Cc2ccccc2)NC(=O)c2ccccc2)cc1` (stereo not drawn), the Potency result was “inactive”.

In the case of `O=C(NCC1(N2CCCCC2)CCCCC1)c1ccc(NS(=O)(=O)c2ccc(F)cc2)cc1`, the Potency entry is “inactive”.

In the case of `CCOc1ccc(/C=C/C(=O)OCC(=O)c2ccccc2OC)cc1OC`, the Potency is 20.6 µM (active).

Regarding `Cc1ccc(S(=O)(=O)N(CCCN(C)C)Cc2ccc3c(c2)OCO3)cc1`, the Potency entry was “inactive”.

For the compound `COc1ccc(CCN2C(=O)c3[nH]nc(-c4ccccc4O)c3C2c2ccc(C)cc2)cc1OC` (stereo not drawn), the Potency was 18.4 µM (active).

Consider `COc1ccccc1CNc1nccn(-c2ccc(F)cc2)c1=O`, for which the Potency entry was “inactive”.

For `CC1CCN(C(=O)CCNC(=O)c2ccccc2)CC1`, the Potency entry is “inactive”.

Regarding `Cc1cnc(CNc2nc(-c3cccnc3)nc3ccccc23)cn1`, the Potency result was “inactive”.

Consider `CCCCOc1ccc(Cn2c(=O)oc3ccc(C)cc32)cc1OC`, for which the Potency was 14.6 µM (active).

Regarding `CC(C)(C)c1nnc(N/N=C/c2ccc(O)cc2)n(N)c1=O`, the Potency result was “inactive”.

Consider `Cc1cccc(NC(=S)Nc2ccc(Br)cc2)c1`, for which the Potency was 16.4 µM (active).

On to `CN(C)C(CNC(=O)c1ccc(OCc2cn3ccccc3n2)cc1)c1ccco1` (stereo not drawn), for which the Potency result was “inactive”.

Turning to `Cc1cc[n+](C2CCCCC2)cc1`, the Potency was 15.8 µM (active).

Turning to `CCCCNS(=O)(=O)CCNCc1ccccc1OC`, the Potency result was “inactive”.

`CCOC(=O)c1c(C)oc(C)c(C(=O)OCC)c1=O`: the Potency entry is “inactive”.

Consider `C=CCSc1nc2c(c(=O)[nH]1)C(C(C)C)C(C#N)=C(N)O2` (stereo not drawn), for which the Potency entry is “inactive”.

Take `COc1cc(C(=O)NCC2(c3ccccc3)CCCC2)ccc1OC(C)C`: the Potency was 10.3 µM (active).

With `OCC[C@H]1C[C@H](O)[C@@H](O)[C@]2(Cc3ccccc3CO2)O1`, the Potency result is “inactive”.

`O=C(Oc1ccc(-c2nc(-c3ccccn3)no2)cc1)c1ccccc1`: the Potency was 9.2 µM (active).

As for `C=CCNC(=O)C1CC=CCC1C(=O)O` (stereo not drawn), the Potency result was “inactive”.

For `N=c1c2c3c(sc2ncn1N)CCCC3`, the Potency entry was “inactive”.

As to `COCCc1nn2c(=O)cc(COC(=O)c3cc(OC)c(OC)c(OC)c3)nc2s1`, the Potency entry is “inactive”.

Regarding `Cc1noc(/C=C/c2ccco2)c1S(=O)(=O)N1CCC(C(=O)Nc2ccc(Cl)cn2)CC1`, the Potency was 18.4 µM (active).

For `Cc1ccc(-c2csc(NC(=O)C3=COCCO3)n2)cc1C`, the Potency was 4.11 µM (active).

Take `Cc1ccc2c(c1)N(CC(=O)NCCc1ccc(Cl)cc1)C(=O)c1cccnc1O2`: the Potency is 1.16 µM (active).

Turning to `O=S(=O)(Nc1ncnc2sccc12)c1cccc(F)c1`, the Potency entry is “inactive”.

`CCCS(=O)(=O)NC(=O)C1(C)CCCN(C(=O)c2ccnc(Cl)c2)C1` (stereo not drawn): the Potency result is “inactive”.

With `O=C(CN1C2=NCCN2c2ccccc21)c1cccs1`, the Potency result is “inactive”.

On to `CN(C(=O)CSc1nnc(Nc2ccccc2)s1)C1CCS(=O)(=O)C1` (stereo not drawn), for which the Potency entry is “inactive”.

`Cc1cccc(C)c1NC(=O)CN1C(=O)C(C)Oc2ccccc21` (stereo not drawn): the Potency entry was “inactive”.

`Nc1nonc1C(=O)NCCc1ccccc1`: the Potency entry was “inactive”.

As to `Cc1cc(Oc2ccccc2)nc(N2CCOCC2)n1`, the Potency entry was “inactive”.

As to `COc1ccc(C(=O)NCC(c2ccco2)N2CCc3ccccc32)cc1OC` (stereo not drawn), the Potency was 16.4 µM (active).

As for `COc1cc(C(=O)N2CCOCC2)cc(OC)c1OC`, the Potency entry is “inactive”.

For `Cc1[nH]n(-c2ccccc2)c(=O)c1N=Nc1ccccc1C(=O)N1CCCCC1`, the Potency entry is “inactive”.

Regarding `Cc1ccc(Cn2c(=O)n(-c3ccc(C)cc3)c(=O)c3c2c2cc(C)ccc2n3C)cc1`, the Potency result is “inactive”.

Consider `C=CCn1c(COc2ccc(F)cc2)nnc1SCC(=O)Nc1cccc(S(N)(=O)=O)c1`, for which the Potency entry is “inactive”.

With `O=C(OCC1OC(Oc2ccc(O)cc2)C(O)C(O)C1O)c1ccccc1` (stereo not drawn), the Potency entry was “inactive”.

For `COc1ccc(Cl)cc1S(=O)(=O)Nc1cccc(C(=O)O)c1`, the Potency result is “inactive”.

Regarding `CCc1cccc(NC(=O)CCNS(=O)(=O)c2cccc3nonc23)c1`, the Potency result was “inactive”.

Consider `Cc1nc(CN2CCN(C(=O)CCc3nnc(Cc4c[nH]c5ccccc45)o3)CC2)cs1`, for which the Potency result was “inactive”.

As for `CCOC(=O)/C(=C\c1ccc([N+](=O)[O-])cc1)C(=O)c1cc(C(C)=O)c(Nc2ccccc2)s1`, the Potency is 0.731 µM (active).

For `COc1cccc(/C=N/NC(=O)c2[nH]nc3c2CCc2ccccc2-3)c1O`, the Potency is 2.91 µM (active).

For the compound `COc1ccc(-c2cc(C)nc3nc(N)nn23)cc1`, the Potency result was “inactive”.

For the compound `CC(=O)OC1CCC2(C)C(=CCC3C4CC(=O)N(O)C(=O)C4(C)CCC32)C1` (stereo not drawn), the Potency was 5.17 µM (active).

For the compound `COc1ccccc1N1CCN(C(=O)Cn2nnc(-c3cccs3)n2)CC1`, the Potency result is “inactive”.

Regarding `c1ccc2c(CNn3cnnc3)cccc2c1`, the Potency entry was “inactive”.

With `Cc1csc(/N=C/N(C)C)c1C#N`, the Potency result is “inactive”.

Regarding `O=c1ccc2cc(S(=O)(=O)NCCCc3ccccc3)ccc2[nH]1`, the Potency result is “inactive”.

Consider `COC(=O)[C@]12CCCCC=C1N(CCC1=CCCCC1)C(=O)[C@H](CC(=O)N1CCSCC1)C2`, for which the Potency was 16.4 µM (active).

As for `CC(=O)c1ccc(N2CCN(c3nc4c(S(=O)(=O)c5ccccc5)nnn4c4ccc(Cl)cc34)CC2)cc1`, the Potency entry was “inactive”.

Turning to `CN1CCC(N(C)C(=O)c2ccc(Cl)c(S(=O)(=O)Nc3ccc(Cl)cc3)c2)CC1`, the Potency entry is “inactive”.

For the compound `CCCCN(CC(=O)NC(C)(C)C)C(=O)C(=O)Nc1ccc2c(c1)OCCO2`, the Potency entry is “inactive”.

Regarding `CC(C)NS(=O)(=O)c1ccc(CCC(=O)N2CCOCC2)cc1`, the Potency entry was “inactive”.

`O=S1(=O)C=C(SCCN2CCCC2)c2ccccc21`: the Potency entry was “inactive”.

Consider `CC[C@@H]1CCCCc2ccccc2[C@@H](C(=O)C[C@H](O)CC(C)=O)OC1=O`, for which the Potency result is “inactive”.

Turning to `COC(=O)Cn1c(=NC(=O)CSCC(=O)Nc2cc(C)on2)sc2ccccc21`, the Potency result was “inactive”.

With `CC1Oc2ccccc2N(Cc2cccnc2)C1=O` (stereo not drawn), the Potency result was “inactive”.

Turning to `CC1CCCCC12NC(=O)N(CC(=O)Nc1ccc(S(=O)(=O)Nc3ncccn3)cc1)C2=O` (stereo not drawn), the Potency result was “inactive”.

With `O=C(N/N=C/c1ccccn1)c1ccc(S(=O)(=O)N2CCCCCC2)cc1`, the Potency result is “inactive”.

With `COc1ccc(C)cc1NC(=O)CCCN1C(=O)NC(C)(C)C1=O`, the Potency entry was “inactive”.

`CCOC(=O)c1ccc(NC(=O)CC2C(=O)N(c3cccc(OC)c3)C(=O)N2C2CCCCC2)cc1` (stereo not drawn): the Potency was 20.6 µM (active).

In the case of `COc1cc(Cl)c(C)cc1NC(=O)CSc1nnc(-c2cccnc2)n1Cc1ccco1`, the Potency result was “inactive”.

In the case of `Oc1cccc(CCc2ccccn2)c1`, the Potency entry was “inactive”.

With `CC(NC(=O)c1cc(Sc2ccc(F)cc2F)nc2ccccc12)c1ccccc1` (stereo not drawn), the Potency was 23.1 µM (active).

Turning to `O=C(C1CCCO1)N1CCC(c2nc3ccccc3[nH]2)CC1` (stereo not drawn), the Potency entry was “inactive”.

Consider `O=c1cnc2cnc(Nc3ccccc3)nc2n1Cc1ccc(F)cc1`, for which the Potency entry is “inactive”.

Take `CCOc1ccccc1NC(=O)C1CCC(CNc2c(N3CCOCC3)c(=O)c2=O)CC1` (stereo not drawn): the Potency entry is “inactive”.

Take `COCCCN1C(=O)c2ccc(C(=O)OCC(=O)NCc3ccccc3OC)cc2C1=O`: the Potency entry was “inactive”.

On to `Cc1ccc(OC(=O)CSc2nnc(-c3cccs3)o2)cc1`, for which the Potency entry was “inactive”.

`O=C(/C=C/c1cccs1)NCc1cccnc1`: the Potency result was “inactive”.

As to `NC(=O)C1CCN(C(=O)c2ccc(-c3ccccc3)cc2)CC1`, the Potency result is “inactive”.

On to `COc1ccc(OC)c(S(=O)(=O)N2CCCC(C(=O)N3CCC(C(N)=O)CC3)C2)c1` (stereo not drawn), for which the Potency entry is “inactive”.

For the compound `CCC(CC)C(=O)Nc1cc(C(=O)OC)cc(C(=O)OC)c1`, the Potency result was “inactive”.

For `Cc1ccc(N(CCC(=O)O)S(=O)(=O)c2cccc(C(F)(F)F)c2)cc1`, the Potency entry was “inactive”.
